# System: Plasmodium falciparum
# Experiment: GSK_TCMDC: Inhibition of Plasmodium falciparum Dd2 in whole red blood cells, using parasite LDH activity as an index of growth. Test compounds present at 2uM
# Format: functional
row,SMILES,Inhibition
1,CN1CC[C@@H](Oc2cc(C(=O)NCc3ccc(Cl)c(Cl)c3)ccc2C(F)(F)F)C1.Cl,4%
2,CC(C)(C)Oc1ccc(C[C@@H]2NC3(C(=O)N(Cc4ccc(Cl)c(Cl)c4)c4ccccc43)C3C(=O)N(c4ccc(Br)cc4)C(=O)C32)cc1 (stereo not given in full),25%
3,CC(C)Cc1nc(N2CCOCC2)c2nnn(Cc3ccccc3)c2n1,76%
4,CN(C(=O)Cc1ccc(Cl)c(Cl)c1)C1CCN(CCCCCNC(=O)/C=C/c2ccc(Cl)c(Cl)c2)CC1,13%
5,Br.C=CCc1cccc(C)c1OCCCON1C(=N)N=C(N)NC1(C)C,95%
6,CCNC(=O)Nc1ccc(-c2cccc(-c3nc4cccc(C)c4[nH]3)c2)cc1,34%
7,COc1ccc(CCNCC(O)COc2nccc3c(S(=O)(=O)N4CCCNCC4)cccc23)cc1OC.Cl (stereo not given),0%
8,Nc1nc(N)c2cc(C(F)(F)F)ccc2n1,1%
9,O=C(Nc1ccc(Cn2ncc(N3CCCNCC3)c(Cl)c2=O)cc1)Nc1cc(C(F)(F)F)cc(C(F)(F)F)c1.O=C(O)C(F)(F)F,29%
10,CC(=O)Nc1ccc2[nH]cc(C3CCN(CC4CCC(NC(=O)/C=C/c5ccccc5Cl)CC4)CC3)c2n1 (stereo not given),79%
11,CCCCOC(=O)NCCCC[C@H](NC(=O)OC(C)(C)C)C(=O)N[C@H](C(=O)OC(c1ccccc1)c1ccccc1)[C@H]1O[C@@H](n2ccc(=O)[nH]c2=O)[C@@H]2OC(C)(C)O[C@@H]21,65%
12,O=C(Nc1cccc(CN2CCCN(Cc3ccsc3)CC2)c1)c1ccc(-c2ccccc2)cc1.O=C(O)C(F)(F)F,11%
13,Cl.O=C(Oc1ccc(C2CNCCc3c2cc(OC(=O)c2ccc(O)cc2)c(OC(=O)c2ccc(O)cc2)c3Cl)cc1)c1ccc(O)cc1 (stereo not given),60%
14,O=C(Cn1c(CCc2cccc(F)c2F)nc(=O)c2ccccc21)N(CCCN1CCCC1)Cc1ccc(-c2ccc(C(F)(F)F)cc2)cc1.O=C(O)C(O)C(O)C(=O)O,80%
15,COc1ccc2ncc(F)c([C@@H](O)CN3CCC(NCc4cc5c(cn4)OCS5)CC3)c2c1.Cl,98%
16,O=C(NCCCN1CCC(N2CCCCC2)CC1)c1ccc(N2CCOc3ccccc32)s1,12%
17,Cc1ccc(Cn2nc(N3CCNCC3)ccc2=O)cc1NC(=O)Nc1ccc(-c2ccccc2)cc1.O=C(O)C(F)(F)F,20%
18,CCN(CC)CCN(Cc1ccc(-c2ccc(Cl)s2)cc1)C(=O)Cn1c(CCc2cccc(F)c2F)nc(=O)c2ccccc21.O=C(O)C(O)C(O)C(=O)O,27%

row,SMILES,Inhibition
1,COC(=O)C1(NC(=O)c2ccc(-n3nc(C)c(-c4ccccc4)c3N)cc2)CCCC1,81%
2,Cc1ccccc1CNc1noc(-c2sccc2Br)n1,88%
3,N=C(N)c1ccc(NC(=O)c2cc(Sc3ccc(O)c(C(=O)Nc4ccc(C(=N)N)cc4)c3)ccc2O)cc1,87%
4,O=C(NCCCc1ccccc1)c1csc(C2CCCN(C(=O)c3ccc(O)c(-c4cccc5ccccc45)c3)C2)n1 (stereo not given),98%
5,Cc1ccc(C2CC(c3cccs3)=NN2C(=O)c2ccc(Br)o2)cc1 (stereo not given),69%
6,CCCNC(=O)c1cncc(-c2ccc(CNC3Cc4ccccc4C3)cc2)c1.O=C(O)C(F)(F)F,21%
7,COc1ccc(CCNC(=O)c2ccccc2O)cc1-c1ccc(C(C)(C)C)cc1,96%
8,O=C(/C=C/c1ccccc1Cl)Nc1ccc(Br)c(OCCN2CCC(O)(c3ccccc3)CC2)c1.O=C(O)C(=O)O,85%
9,COc1cc2[nH]c(-c3ccc(O)cc3)c(C)c(=O)c2c(OC)c1OC,94%
10,COCCNCc1cccc(C#Cc2cc3ncnc(Nc4ccc(OCc5cccc(F)c5)c(Cl)c4)c3s2)n1,52%
11,NCc1ccc(-c2cccc(CNC3CCN(Cc4ccccc4)CC3)c2)cc1.O=C(O)C(F)(F)F,50%
12,COc1ccc2nccc([C@@H](O)CN3CCC(NCc4cnc5c(c4)NC(=O)CS5)C(F)C3)c2c1.Cl (stereo not given in full),90%
13,CC(Cl)=CCc1c(C)nc2c(ccc3ccccc32)c1O,96%
14,NC(CC1CC(=O)N1CC(=O)O)C(=O)O (stereo not given),0%
15,CCN(CC)CCCC(C)Nc1ccnc2[nH]c3ccccc3c12 (stereo not given),38%
16,Cc1ccc(C2CC(=O)CC(c3ccccn3)C2[N+](=O)[O-])cc1 (stereo not given),2%
17,Cc1[nH]c(C)c(-c2ccc(OCCCc3ccccn3)cc2)c(=O)c1Br.Cl,97%
